Most compounds without a hit are left out; they make up all but 17% or so of the library.
ATXN viability: Viability Counterscreen for Primary qHTS for Inhibitors of ATXN expression | Potency, µM (series often up to 56.7 µM), usual class: cytotoxic | actives 0.49% (n = 400,000) | S2 cells (HEK-293 line with an ATXN2-luciferase reporter) viability, CellTiter-Fluor protease fluorescence, 24 h; note: nearly all actives have a fitted effect of over 40% in size
TDP1 cell noCPT: qHTS for Inhibitors of human tyrosyl-DNA phosphodiesterase 1 (TDP1): qHTS in cells in absence of CPT. Potency, µM (top dose mostly 46.2 µM), without a hit: at the highest dose activity change, negative = growth inhibition, usual class: inhibitors. DT40 Tdp1-/- hTDP1 cells, no CPT, ATP luminescence, 48 h. actives 15% (n = 420,000). AID 686978, 2013; note: % is set by controls: 0 for no effect and ±100 for the full control effect; nearly all actives have a fitted effect of over 55% in size
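Camptothecin absent (DMSO only). Human TDP1-complemented DT40 knockout cells, 400 cells/well, 37 °C for minimum 48 hr; ATP measured via CellTiter-Glo, 30 min dark incubation, luminescence.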
DT40 TDP1 CPT: qHTS for Inhibitors of human tyrosyl-DNA phosphodiesterase 1 (TDP1): qHTS in cells in presence of CPT | AID 686979, 2013 | chicken DT40 Tdp1-/-;hTDP1 cells + 20 nM CPT, ATP luminescence, 48 h | actives 12% (n = 420,000) | Potency, µM (titrated, usually from 46.2 µM), for the others: at the highest dose activity change, negative = growth inhibition, most hits filed as inhibitors; note: % is set by controls: 0 for no effect and ±100 for the full control effect; nearly all actives have a fitted effect of over 55% in size
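Chicken DT40 Tdp1-/- cells stably complemented with human TDP1 were seeded at 400 cells/well in medium containing 20 nM camptothecin, exposed to pin-transferred compounds, and grown at 37 °C for at least 48 hr. Viability was read as ATP luminescence.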
TGFb inhibitor: qHTS for Inhibitors of TGF-b | HepG2 CAGA-GFP TGF-b/SMAD3 reporter, GFP fluorescence, 18 h; TGF-beta stimulated, 500 pg/mL final | Potency, µM (titrated, usually from 46.1 µM), for inactives: at the highest dose activity, negative = inhibition, actives largely listed as inhibitors | actives 1.2% (n = 410,000) | AID 588855, 2011; note: % is set by controls: 0 for no effect and ±100 for the full control effect; nearly all actives have a fitted effect of over 65% in size
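Inhibition was scored as loss of TGF-beta-induced (500 pg/mL final, 18 hours, 37 degrees C) GFP in HEPG2 cells carrying a CAGA-GFP reporter, in DMEM with 1% FBS. Well GFP was summed per cell; Activity was normalised to unstimulated and stimulated DMSO wells, then concentration-response fitting.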
ATXN2 expr inh: Primary qHTS for Inhibitors of ATXN expression; HEK-293 ATXN2-luciferase reporter, luminescence, 24 h; Potency, µM (series often up to 57 µM), for inactives: at the highest dose activity change, negative = inhibition, usual class: inhibitors; actives 0.72% (n = 360,000); AID 1745845, 2022; note: % is set by controls: 0 for no effect and ±100 for the full control effect; nearly all actives have a fitted effect of over 55% in size
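ATXN2-luciferase reporter cells (luciferase flanked by upstream and downstream ATXN2 gene portions) were treated 24 h at 37 °C with compounds at up to 57 uM. SteadyGlo luminescence gave expression; GF-AFC fluorescence gave viability.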
HepG2 tox: qHTS for Inhibitors of TGF-b: Cytotox Counterscreen; HepG2 CAGA-GFP viability, ATP luminescence, 18 h; Potency, µM (series often up to 46.1 µM), for inactives: at the top dose activity change, negative = cytotoxicity, most hits filed as cytotoxic; actives 0.76% (n = 410,000)
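CellTiter-Glo luminescence gave cytotoxicity after 18 hours at 37 degrees C. The cells were HepG2 CAGA-GFP in 1% FBS DMEM, stimulated with 500 pg/mL TGF-beta after compound addition. %Activity was normalised to no-cell wells (complete cell-killing) and DMSO (no toxicity), and curves were fitted and classified.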
Numbers without * were called inactive; i = inactive; u = inconclusive; x = no result shown; ! = not active in a repeat; [ ] = another dose, or the depositor's remark. Calls come from the whole dose curve; as a rule, active = well fitted curve in the direction sought with a large enough effect; inconclusive = small, poorly fitted or top-dose-only effect, or another doubt; inactive = no such curve, though single readings can be large; an effect the other way counts as inactive or inconclusive. Potency is the fitted concentration of half-maximal effect.

SMILES | ATXN viability | TDP1 cell noCPT | DT40 TDP1 CPT | TGFb inhibitor | ATXN2 expr inh | HepG2 tox
C[C@]12CC[C@@H](O)CC1=CCC1C2CC[C@@]2(C)C1CC[C@@H]2N (some centres not stated) | i | 21µM* | u | 3% | -1% | 3%
CC(C)(C)c1ccc(/C=C2\Oc3cc(OC(=O)N4CCOCC4)ccc3C2=O)cc1 | u | 26µM* | 16µM* | u | -27% | -23%
C=CCN1CC[C@]23c4c5ccc(O)c4OC2C(O)CC[C@@]3(O)[C@H]1C5 (some centres not stated) | i | -5% | -5% | 4% | -5% | 1%
CC(=O)OC1CCC23C(=O)OC45CCC(C6=CC(=O)OC6)C4(C)CCC2C5CCC3(O)C1 (configuration not stated) | x | 10µM* | 12µM* | x | x | x
COc1ccc(CCNc2nccn(-c3ccc(C)c(C)c3)c2=O)cc1OC | u | 13µM* | 15µM* | u | 0% | -21%
CCc1ccccc1N1C(=O)N(Cc2ccccc2C)c2ccccc2S1(=O)=O | i | 16µM* | u | 0% | -21% | -47%
C=CCn1c(=O)c(C(=O)NCc2ccccc2)c(O)c2ccccc21 | i | u | u | u | x | -11%
O=C(NC1CC2CCCC(C1)N2)c1ccccc1 (configuration not stated) | i | 5% | 8% | 2% | -1% | 0%
O=C(c1cc(C(=O)NCc2ccc(Cl)cc2)c(=O)n(Cc2ccc(Cl)cc2)c1)c1cc(F)ccc1O | i | u | u | 1% | -27% | -4%
CC(=O)c1ccc(NC(=O)N2C[C@H]3C[C@@H](C2)c2cccc(=O)n2C3)cc1 | i | 2% | 21% | 1% | 7% | 0%
COC(=O)C1=C(c2cccc(OCc3ccccc3)c2)C[C@@H]2CC[C@H]1N2C(=O)NCCOc1ccccc1Cl | i | 23µM* | u | -29% | -24% | -7%
[O-]c1ccccc1-[n+]1c(-c2ccccc2)cc(-c2ccccc2)cc1-c1ccccc1 | u | 2.1µM* | 2.1µM* | u | u | -19%
COCCNC(=O)c1c(N)n(CCC(C)C)c2nc3ccccc3nc12 | x | 18µM* | 12µM* | u | -15% | -77%
COP(=O)(OC)C(Nc1ccccc1)c1ccccc1 (configuration not stated) | i | 3% | -15% | 15% | 13% | 17%
O=C(Cc1c(O)c2ccccc2oc1=O)c1ccc(F)cc1 | u | -26% | -16% | -10% | 17% | 1%
COC[C@@H](NC(C)=O)C(=O)NCc1ccccc1 | i | x | x | x | -1% | x
CN(C)c1ccc(/C=C/C=C2/C(=O)NC(=O)N(c3ccccc3)C2=O)cc1 | x | 4.1µM* | 2.9µM* | -13% | u | 4%
Cc1nc(-c2ccc(-c3ccc(C(=O)N4CCc5cc6c(cc54)C4(CCN(C)CC4)CO6)cc3)c(C)c2)no1 | x | 6µM* | 7.5µM* | x | 6% | x
COC(=O)[C@]1(C)CC[C@@]2(C)CC[C@@]3(C)C4=CC=C5C(=CC(=O)C(O)=C5C)[C@@]4(C)CC[C@@]3(C)C2C1 (some centres not stated) | x | 0.73µM* | 1µM* | x | x | x
COc1cc(NC(=O)c2ccco2)ccc1NC(=O)c1ccccc1Cl | i | u | 4% | 0% | 55% | 2%
Cc1cccc(N2CCN(Cc3ccc4c(c3)OCO4)CC2)c1C | i | u | u | u | -24% | -39%
COc1ccccc1N1CCN(C(=O)CCC(=O)Nc2nnc(CC(C)C)s2)CC1 | i | -18% | u | -1% | 10% | 2%
Nc1c2c(nc3sc4c(c13)CCCC4)CCCCC2 | u | 18µM* | u | 5% | -17% | -20%
COc1ccc(CCN)cc1 | x | -20% | -19% | x | x | x
CCOC(=O)[C@]12Cc3cc4c(cc3[C@H]1N(Cc1ccccc1)C(=O)c1ccccc12)OCO4 | u | 15µM* | u | u | u | -10%
SMILES | ATXN viability | TDP1 cell noCPT | DT40 TDP1 CPT | TGFb inhibitor | ATXN2 expr inh | HepG2 tox
COP(=S)(OC)SCn1nnc2ccccc2c1=O | i | 23µM* | u | 16% | -21% | -15%
CCCCCCC(C)(C)c1ccc([C@@H]2C[C@H](O)CC[C@H]2CCCO)c(O)c1 | 10µM* | 18µM* | 21µM*! | 13µM* | 14µM* | 10µM*!
O=C(c1ccco1)N1CCC[C@@]2(CCN(Cc3ccncc3)C2)C1 | x | -13% | -8% | x | x | x
N#Cc1ccc(CN2CCC3(CC2)CCN(C(=O)Oc2ccccc2)CC3)cc1 | x | -21% | -1% | x | x | x
CN1C(=O)C(c2ccc([N+](=O)[O-])cc2[N+](=O)[O-])C(=O)N(C)C1=O | u | 1% | -25% | 3% | x | -5%
ClC1=C(Cl)C2(Cl)C3C(Cl)C=CC3C1(Cl)C2(Cl)Cl (configuration not stated) | i | u | u | -2% | 4% | 0%
O=C(Oc1c(Br)cc(Br)c2cccnc12)N1CCCCC1 | u | u | 23µM* | -15% | -2% | -19%
Cc1cccc(C)c1-n1nnnc1C(c1cccc2ccccc12)N1CCC(n2c(=O)[nH]c3ccccc32)CC1 (configuration not stated) | i | 16µM* | 15µM* | -25% | 12% | -16%
CC(C)CCn1c(=O)c(C(=O)NCc2ccco2)c(O)c2ccccc21 | i | 9.2µM* | u | 0% | -8% | -55%
COc1ccccc1S(=O)(=O)N(C)C[C@@H]1Oc2cc(C#CCC(C)C)ccc2S(=O)(=O)N([C@H](C)CO)C[C@@H]1C | u | u | u | u | -37% | -19%
CCN(C(=O)Cn1c(=O)oc2cc(Cl)ccc21)c1cccc(C(F)(F)F)c1 | i | -25% | u | u | -14% | -92%
CN1C(=O)C(C2c3ccccc3C(=O)N2Cc2ccccc2)C(=O)N(C)C1=O (configuration not stated) | i | 10% | 4% | 12% | 1% | 60%
